# Data from PubChem BioAssay AID602123 (The Scripps Research Institute Molecular Screening Center, 2011).
# In all, about 360,000 compounds went through this assay and about 1,500 (0.42%) were called active. Cut-off read from the data, not from the text of the source: active = inhibition above about 13% (passing the limit was not always enough); inactive = the rest. What follows is part of a selection rich in actives, with near analogues and random picks from the rest.
# Molecular target: Lon protease (Escherichia coli (strain K12)) (UniProt P0A9M0)
# Test: E. coli eLon protease inhibition – biochemical, fluorescence polarization, primary screen (AID 602123);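 note: 0% = enzyme with probe and DMSO and 100% = no enzyme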
# Details: purified E. coli Lon protease, at 7.94 µM, hits give high values
# Lon protease (Escherichia coli (strain K12)), sequence (P0A9M0 whole entry, looked up): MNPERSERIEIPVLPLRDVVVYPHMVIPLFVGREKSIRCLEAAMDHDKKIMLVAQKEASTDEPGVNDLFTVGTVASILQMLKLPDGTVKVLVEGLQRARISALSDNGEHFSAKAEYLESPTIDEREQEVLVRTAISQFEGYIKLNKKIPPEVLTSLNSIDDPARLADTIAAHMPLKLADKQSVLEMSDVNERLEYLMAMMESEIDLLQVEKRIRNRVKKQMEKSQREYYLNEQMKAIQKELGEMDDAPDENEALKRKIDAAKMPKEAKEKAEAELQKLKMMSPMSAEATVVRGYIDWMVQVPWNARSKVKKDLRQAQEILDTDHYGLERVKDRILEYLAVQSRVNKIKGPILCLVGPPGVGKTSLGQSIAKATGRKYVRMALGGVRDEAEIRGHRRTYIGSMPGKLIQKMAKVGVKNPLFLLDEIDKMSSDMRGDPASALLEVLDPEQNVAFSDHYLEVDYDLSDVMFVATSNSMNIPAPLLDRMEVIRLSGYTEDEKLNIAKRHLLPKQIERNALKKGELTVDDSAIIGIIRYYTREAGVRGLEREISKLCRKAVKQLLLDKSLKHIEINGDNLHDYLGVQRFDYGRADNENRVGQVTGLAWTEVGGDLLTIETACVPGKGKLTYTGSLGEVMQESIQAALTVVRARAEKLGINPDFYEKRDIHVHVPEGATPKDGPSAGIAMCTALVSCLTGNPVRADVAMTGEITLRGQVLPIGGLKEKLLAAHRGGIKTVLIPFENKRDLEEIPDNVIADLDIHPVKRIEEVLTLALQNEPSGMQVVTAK
row,Compound,inhibition
1,COc1ccc(S(=O)(=O)N2CCCCC2c2cc(C(=O)NCc3ccc(F)cc3)no2)cc1 (stereo not drawn),-3.9% (inactive)
2,CCc1ccc(NC(=O)C(=O)N/N=C(\C)CC(=O)NCCOC)cc1,28.6% (active)
3,COCCn1c(N)c(N(Cc2ccccc2)C(=O)C2CCCCC2)c(=O)[nH]c1=O,-5.01% (inactive)
4,O=C(OCc1cn([C@H]2C[C@H](c3ccccc3)N(C(=O)c3cccs3)C[C@@H]2O)nn1)c1ccccc1,2.92% (inactive)
5,CCn1nnnc1SCC(=O)c1ccc(C)cc1C,-3.48% (inactive)
6,Nc1ccc2nc3c(=O)[nH]c(=S)[nH]c3nc2c1,182% (active)
7,Nc1cc(=O)n(Cc2ccccc2)c(=O)n1Cc1ccccc1,-0.35% (inactive)
8,O=C(O)c1ccc(OCC2CCCO2)cc1 (stereo not drawn),-7.47% (inactive)
9,Cc1ccc(NC(=O)Cc2nnc(SCC(=O)Nc3nncs3)n2C)cc1,45.4% (active)
10,CCCCCCSc1nsc(N)n1,-2.31% (inactive)
11,CCn1c(CC(=O)Nc2ccc(C)cc2)nnc1SCC(=O)Nc1nc(C)cs1,0.33% (inactive)
12,Cc1ccc(S(=O)(=O)N2CCC(C(=O)NCCC3=CCCCC3)CC2)cc1C,2.33% (inactive)
13,CC1(C)NC(=O)N(CC(=O)Nc2ccc(-c3ccccc3)cc2)C1=O,-5.51% (inactive)
14,Oc1ccc2ccccc2c1N=Nc1nccs1,43.2% (active)
15,COc1cc(NC(=O)COC(=O)c2cnc(C)cn2)c(C)cc1[N+](=O)[O-],-4.63% (inactive)
16,CCOCCN(C=O)c1cccc(OC)c1,32.6% (active)
17,O=C(COC(=O)c1ccc2c(c1)OCCO2)NCc1ccccc1Cl,6.26% (inactive)
18,O=C(NCCOc1cccnc1)c1ccc(OC2CCN(Cc3ccccn3)CC2)cc1,6.74% (inactive)
19,CC(C)Cc1ccc(-c2cc3nc(NCc4cccc(Cl)c4)ccn3n2)cc1,-0.63% (inactive)
20,CCc1cc2c(=O)c(-c3ccon3)c(N)oc2cc1OC,-12.2% (inactive)
21,COc1cccc(CNC(=O)CCC2CCCN(C(=O)c3ccc(F)c(Cl)c3)C2)c1 (stereo not drawn),-13.9% (inactive)
22,CC1Cc2cc(/C(O)=C3\C(=O)C(=O)N(Cc4cccnc4)C3c3ccccc3F)ccc2O1 (stereo not drawn),-8.03% (inactive)
23,CC(C)(C)C(=O)c1c(N)[nH]c(C(=O)c2ccccc2)c1-c1ccc(F)cc1,-14.5% (inactive)
